Measured values from ChEMBL document CHEMBL3988442, “University of Dundee, Small-Polar-MMV Screening Library” (2021).

The compounds below were run against AMP-activated protein kinase, AMPK (Homo sapiens) (UniProt P54646+O43741+P54619+Q9UGJ0+Q9Y478+Q13131+Q9UGI9) (assay: AMP-dependent Kinase enzyme assay. An in vitro enzyme assay that detects ADP turnover that is directly proportional to AMPK activity. This uses naive AMPK that is activated during the assay with MK-8722). Conditions: 30 µM.
Type: functional
Set-up: scale not given: direction of the effect not stated beside the values
With O=C(NC1CC1)c1nc(Cn2c(C(F)F)nc3ccccc32)no1 the Percent Effect was 10.9%. Compound CCN(CC1CCCO1)C(=O)NCCNC(=O)c1ccccc1F (centres undefined) has a Percent Effect of 1.37%. CC1(C)CN(Cc2ccncc2)CCS1(=O)=O gave a Percent Effect of -9.12%. CN1CCc2nc(C3CCCN(S(=O)(=O)c4ccccc4)C3)ncc2C1 (centres undefined) showed a Percent Effect of 6.25%. With Cn1cc(NC(=O)N2CCCC2c2ccccn2)ccc1=O (centres undefined) the Percent Effect was 40.9%. NC(=O)c1csc(N2C[C@@H](CN3CCC(O)CC3)[C@@H](CO)C2)n1 showed a Percent Effect of -1.72%. For CN(CC(O)C(F)(F)F)C(=O)Nc1cccc(N2CCCC2)c1 (centres undefined), the Percent Effect was -4.79%. Work on COc1c(C)cnc(CN2CCn3c(nnc3C(C)C)C2)c1C yielded a Percent Effect of 22%. In the case of Cn1cc(-c2cc(C(=O)N3CCOCC3)c3ccc(F)cc3n2)cn1, the Percent Effect is reported as 18.9%. CN(CC1CCCCO1)c1nc2c(cc1C(N)=O)CCC2 (centres undefined) showed a Percent Effect of -5.23%. Compound NC1CCc2nc(-c3ccncc3)nc(Nc3cccc(F)c3)c2C1 (centres undefined) has a Percent Effect of -70.9%. Compound CN(Cc1cccc(-n2cccn2)c1)Cc1c[nH]cn1 has a Percent Effect of -6.63%. CCCN(CC(=O)NC)C(=O)c1ccc(-c2nc(C)cs2)cc1 was tested, and the Percent Effect was 1.67%. For O=C(Nc1cccc(N2CCOCC2)c1)N[C@H](CO)c1ccccc1, the Percent Effect was 6.04%. COC(=O)c1ccc(Cn2cccc(C(F)(F)F)c2=O)c(OC)c1 showed a Percent Effect of 6.82%. Work on O=C(CCC1CCCO1)NCCCO (centres undefined) yielded a Percent Effect of -4.81%. CN(CCc1ccccc1)c1cnn(C)c(=O)c1Br gave a Percent Effect of 7.95%. COc1ccc(C(=O)NCc2ccco2)nn1 gave a Percent Effect of -4.45%. CC(C)NC(=O)C1(Cc2ccccc2-c2ccccc2)CCCNC1 (centres undefined) showed a Percent Effect of 13.9%.
